# The entries come from a sample that favours hits as a whole.
# TDP-43 tox inh: rescues yeast from TDP-43 toxicity. Potency, µM (titrated, usually from 46.1 µM), usual class: activators. AID 1347073. hit rate 0.45% among 45,000. yeast TDP-43 toxicity rescue, BacTiter-Glo growth, 24 h; active = well fitted activation curve with a large enough effect; note: nearly all actives have a fitted effect of over 55% in size
#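 TDP-43-expressing yeast, pregrown in raffinose, seeded at OD600 0.02 in galactose medium with compound for 24 hr at 30 deg C. Growth read by BacTiter-Glo luminescence, so rescue of toxicity appears as activation.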
# A number is an active result; i = inactive.
SMILES,TDP-43 tox inh
CCCCSc1nnc2c(n1)OC(c1ccc(C)s1)Nc1ccccc1-2 (configuration not stated),i
O=c1oc2c(F)cc(F)cc2cc1S(=O)(=O)c1ccc(F)cc1,i
COC(=O)c1ccc(COc2ccc(/C=N/O)cc2OC)o1,i
COc1cccc(-c2nc3ccccc3s2)c1O,i
COc1ccccc1N1CCN(C(=O)c2ccc(NS(=O)(=O)c3ccc(C)cc3)cc2)CC1,i
COc1ccc(NC(=O)c2cccc3c(-c4cccnc4)coc23)cc1,10µM
CC(=O)Nc1cccc(-c2ccnc3c2CC(C)(C(=O)Nc2ccc4c(c2)OCO4)O3)c1 (configuration not stated),i
CC1Cc2ccccc2N1C(=O)COC(=O)Cn1nnc(-c2ccccc2)n1 (configuration not stated),i
O=C(CSc1ccc([N+](=O)[O-])cn1)Nc1cc(C(F)(F)F)ccc1N1CCOCC1,13µM
COC(=O)c1cc2sc(C)cc2n1Cc1cccc(OC)c1,i
Cn1nnnc1SCC(=O)Nc1cc(C(F)(F)F)ccc1N1CCOCC1,i
COc1ccc(C2=NC3(CCCCCC3)N(CC(=O)Nc3ccc(C)c(C)c3)C2=O)cc1,i
COc1ccc(-n2c(-c3ccc(Cl)cc3Cl)n[nH]c2=S)c(OC)c1,i
c1ccc(-c2nc(N3CCOCC3)sc2-c2ccccc2)cc1,25µM
COc1ccc(N2CCN(c3oc(/C=C/c4ccc(F)cc4)nc3C#N)CC2)cc1,i
Cc1ccc(-c2csc3ncnc(NS(=O)(=O)c4ccc(Cl)cc4)c23)cc1,i
CC1CC1C(=O)Nc1nc(-c2cccs2)c(-c2cccs2)s1 (configuration not stated),11µM
Cc1nc([N+](=O)[O-])c(C(=O)OCc2cccc(Br)c2)n1C,13µM
O=C(Nc1nc(OCC(F)(F)F)cnc1/C=C\c1ccccc1)c1ccccc1,i
COc1ccc(-c2csc3ncnc(N4CCN(CCO)CC4)c23)cc1,i
